These results are taken from PubChem BioAssay (NCI).

Molecules are shown by their SMILES. The panel holds about 83,000 compounds, 20% with a hit somewhere; the sample as a whole holds those more often.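 Each cell line was grown in a 96-well plate and treated with one concentration of compound for 48 hours. Values below 10 were considered active.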 Unmarked numbers belong to inactive results. Activity calls are given as the source filed them.

Assay in all cases: NCI-60 one-dose screen, 48 h (100 = growth as untreated, 0 = no growth, -100 = all killed)
What all share (conditions): 10 µM unless noted

In experiment [1] the test system is MOLT-4 leukemia.
Experiment [2] relates to SR leukemia.
Experiment [3] has as its system RPMI-8226 leukemia.
Experiment [4] relates to OVCAR-8 ovarian.
Experiment [5] concerns OVCAR-5 ovarian.
Experiment [6] deals with OVCAR-4 ovarian.
In experiment [7] the test system is SK-OV-3 ovarian.
For experiment [8], the system named is IGROV1 ovarian.
Experiment [9] deals with HS 578T breast.
Experiment [10] deals with NCI/ADR-RES ovarian.
Experiment [11] concerns T-47D breast.
For experiment [12], the system named is BT-549 breast.
The test system of experiment [13] is MDA-MB-435 melanoma.
Experiment [14] relates to SW-620 colon.
The subject of experiment [15] is HCC-2998 colon.
Experiment [16] has as its system KM12 colon.
Experiment [17] concerns OVCAR-3 ovarian.
In experiment [18] the test system is MCF7 breast.
Experiment [19] has as its system HCT-116 colon.

In the case of `COC(=O)[C@@H](C)C[C@H](Cc1ccccc1)NC(=O)c1csc([C@@H](C[C@H](C(C)C)N(C)C(=O)[C@H](C)NC(=O)[C@H]2CCCN2C)OC(C)=O)n1`, the growth in experiment [1] is 42.6%; in [2], 14.1%; in [3], 9.55% (active); in experiment [4], 58.3%; in experiment [5] it was 110%; in [6], 88.9%. Besides, the growth in [7] is 73.2%; in experiment [8], 58.1%; in experiment [9], 17.6%; in experiment [10], 92.4%; in [11], 50.9%; in [12] it was 36.9%. Also, the growth is -27.1% (active) in [13], 28.5% in experiment [14], 62.8% in experiment [15] and 30.7% in [16].
Consider `C1CCC([PH+](C2CCCCC2)C2CCCCC2[PH+](C2CCCCC2)C2CCCCC2)CC1.O=C(C1[CH-]CCCC1)C1CCCC[N-]1.[Au]` (centres undefined), for which the growth in [1] is -5.55% (active); in experiment [2], -1.52% (active); in [3], -10.6% (active); in experiment [4], 3.3% (active); in experiment [5], -64.5% (active); in [7], -52.2% (active). Moreover, the growth in experiment [8] was -33.5% (active); in [17] it was -77.7% (active); in experiment [12] it was -14.7% (active); in experiment [13] it was -43.6% (active); in experiment [14] it was 2.27% (active); in experiment [18], -42.9% (active). Besides, the growth is -54% (active) in experiment [19], -83% (active) in [15] and -60.9% (active) in experiment [16].
For the compound `COc1ccc(/C(C)=C(\c2ccc(OCCN3CCOCC3)cc2)c2ccc(OC(=O)Cc3ccccc3)cc2)cc1`, the growth in experiment [1] was 104%; in experiment [2] it was 112%; in experiment [3] it was 84.6%; in experiment [4] it was 100%; in [5] it was 104%; in experiment [6], 106%. The growth was 97.6% in [7]; 113% in experiment [8]; 110% in experiment [9]; 102% in [10]; 65.4% in [11]; 108% in [12]. For the same compound, the growth in experiment [13] was 107%; in experiment [14], 111%; in experiment [18], 71.7%; in experiment [15] it was 102%; in [16] it was 103%.
Consider `COc1cc([C@@H]2c3cc4c(cc3[C@H](OC(C)=O)[C@H]3COC(=O)[C@H]23)OCO4)cc(OC)c1OC`, for which the growth is 16.7% in [1]; 9.46% (active) in [2]; 23.4% in [3]; 21.1% in experiment [4]; 56.4% in experiment [5]; 39.3% in experiment [7]. For the same compound, the growth in experiment [8] is 21.2%; in [9] it was 46.6%; in experiment [10], 3.8% (active); in experiment [11], 57.8%; in [12], 31.5%; in experiment [13], -8.58% (active). Besides, the growth in experiment [14] is 27.3%; in [18], 14.9%; in [19], 7.01% (active); in experiment [15] it was 15%; in experiment [16], 17.8%.
Regarding `CS(=O)(=O)CCN1CC2CCCC(C2)C1`, the growth in experiment [1] is 102%; in experiment [2], 93.9%; in experiment [3], 101%; in experiment [4], 104%; in [7], 100%; in [8], 115%. The growth is 110% in [17]; 102% in [9]; 105% in experiment [10]; 102% in [11]; 92.5% in experiment [12]; 111% in experiment [14]. Also, the growth is 92.3% in experiment [18], 94.7% in experiment [19], 99.5% in [15] and 111% in [16].
For the compound `Cn1cc(C=O)c2nccnc21`, the growth in [1] was 101%; in [2] it was 105%; in experiment [3], 103%; in experiment [4] it was 104%; in experiment [7] it was 101%; in [8], 122%. Moreover, the growth in experiment [17] is 125%; in experiment [9], 100%; in experiment [10], 105%; in experiment [11] it was 104%; in [12], 151%; in experiment [14] it was 110%. The growth in [18] was 91.4%; in experiment [19] it was 116%; in experiment [15], 109%; in experiment [16], 119%.
Regarding `C[C@]12CC[C@H]3[C@@H](CC4SC(N)=NC45C/C(=N/NC(N)=O)CC[C@]35C)[C@@H]1CCC2=O` (some centres undefined), the growth in experiment [1] was 13.4%; in experiment [2], -21.8% (active); in experiment [3], -6.28% (active); in experiment [4], -2.26% (active); in experiment [6], -19.1% (active); in experiment [7], 101%. Also, the growth in experiment [8] is 2.9% (active); in [17], -32.3% (active); in experiment [9] it was 36.4%; in experiment [10] it was -5.32% (active); in experiment [11] it was -21% (active); in experiment [12], 107%. Besides, the growth in experiment [13] was -58.8% (active); in experiment [14], -59.2% (active); in experiment [18] it was -55.6% (active); in experiment [19] it was 6.35% (active); in experiment [15] it was 63.9%; in [16], 20.5%.
As to `O=C1C2CCC1C(N1CCCC1)CC2` (centres undefined), the growth in experiment [1] was 98%; in experiment [2], 100%; in experiment [3], 98.7%; in [4] it was 96.3%; in experiment [6] it was 106%; in [7], 106%. Also, the growth in experiment [8] was 96%; in [17], 106%; in [9] it was 102%; in experiment [10] it was 102%; in experiment [11], 106%; in experiment [12] it was 98%. The growth was 96.8% in experiment [13]; 99.5% in experiment [14]; 94.7% in [18]; 102% in experiment [19]; 106% in [15]; 101% in experiment [16].
Turning to `COC(=O)[C@@H](C)C[C@H](Cc1ccccc1)NC(=O)c1csc([C@@H](C[C@H](C(C)C)N(C)C(=O)[C@@H](NC(=O)[C@H]2CCCCN2C)c2ccc(F)cc2)OC(C)=O)n1`, the growth was 8.23% (active) in experiment [1]; 6.27% (active) in experiment [2]; 17.9% in [3]; 26.8% in experiment [4]; 21.2% in experiment [7]; 27% in experiment [8]. For the same compound, the growth in [9] is 1.1% (active); in [10], 5.55% (active); in experiment [11], 45.7%; in experiment [12], 0.368% (active); in experiment [13] it was -27.7% (active); in experiment [14], 22.8%. The growth in [18] was 22.3%; in experiment [19], 3.28% (active); in [15], 10.1%; in [16], -3.41% (active).
